Compounds without any hit were thinned out: in the full panel of roughly 83,000, 20% have a hit.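 Plates (96-well) were seeded with cells, treated with compound at one concentration, and incubated for 48 hours before percent growth was determined.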 Values without a mark were called inactive. Calls of active or inactive are those of the source. How the source made its calls: active means growth percent below 10; inactive means the rest.
Assays:
Test in all cases: NCI-60 one-dose screen, 48 h (100 = growth as untreated, 0 = no growth, -100 = all killed)
Conditions in all cases: 10 µM unless noted
RPMI-8226 leukemia = test system: RPMI-8226 leukemia
OVCAR-8 ovarian = test system: OVCAR-8 ovarian
OVCAR-5 ovarian = test system: OVCAR-5 ovarian
OVCAR-4 ovarian = test system: OVCAR-4 ovarian
SK-OV-3 ovarian = test system: SK-OV-3 ovarian
IGROV1 ovarian = test system: IGROV1 ovarian
OVCAR-3 ovarian = test system: OVCAR-3 ovarian
HS 578T breast = test system: HS 578T breast
NCI/ADR-RES ovarian = test system: NCI/ADR-RES ovarian
BT-549 breast = test system: BT-549 breast
MDA-MB-435 melanoma = test system: MDA-MB-435 melanoma
SW-620 colon = test system: SW-620 colon
MCF7 breast = test system: MCF7 breast
HCT-116 colon = test system: HCT-116 colon
HCC-2998 colon = test system: HCC-2998 colon
KM12 colon = test system: KM12 colon
T-47D breast = test system: T-47D breast

| SMILES | growth (RPMI-8226 leukemia) | growth (OVCAR-8 ovarian) [%] | growth (OVCAR-5 ovarian) [%] | growth (OVCAR-4 ovarian) [%] | growth (SK-OV-3 ovarian) | growth (IGROV1 ovarian) | growth (OVCAR-3 ovarian) | growth (HS 578T breast) [%] | growth (NCI/ADR-RES ovarian) [%] | growth (BT-549 breast) | growth (MDA-MB-435 melanoma) | growth (SW-620 colon) | growth (MCF7 breast) | growth (HCT-116 colon) | growth (HCC-2998 colon) [%] | growth (KM12 colon) | growth (T-47D breast) [%] |
| --- | --- | --- | --- | --- | --- | --- | --- | --- | --- | --- | --- | --- | --- | --- | --- | --- | --- |
| CS(=O)(=O)c1ccc(-n2cc(/C=C/C(=O)c3ccc(NC(=O)CO[N+](=O)[O-])cc3)c(-c3ccc(Cl)cc3)n2)cc1 | 108% | 92.5 | 97.7 | 114 | 89.7% | 94.4% | 111% | 83.6 | 94.4 | 103% | 104% | 114% | 84.4% | 103% | 93.4 | 107% |  |
| COc1ccc(NC(=O)c2sc3nc(-c4cnccn4)cc(-c4cccs4)c3c2N)cc1 | 74.2% | 71.7 | 93.1 | 82.1 | 23.1% | 86.3% | 76.8% | 73.7 | 78.2 | 42.4% | 71.5% | 65.2% | 57.4% |  | 67.5 | 61% |  |
| N#Cc1nc(-c2ccccc2)oc1S(=O)(=O)N1CCCCC1 | 64.6% | 89.9 | 102 | 101 | 132% | 19.9% | -54.2% (active) | 106 | 99.3 | 85.7% | 68% | -12.8% (active) | 29.2% |  | 105 | 101% |  |
| C=C1CC[C@H]2[C@@](C)(CCC3OC(c4ccc(OCc5cn(C6CC(OC(C)=O)C(OC(C)=O)C(COC(C)=O)O6)nn5)cc4)OC[C@]32C)[C@@H]1/C=C/C1=CCOC1=O (some centres undefined) | 41.2% | 81.8 | 97.4 | 72.7 | 103% | 89.2% | 81.9% | 75.7 | 92.8 | 61.2% |  | 96.1% |  | 48.3% | 100 | 86.3% | 40 |
| O=C(CSc1nc2sc3c(c2c(=O)n1-c1ccc(Cl)cc1)CCCC3)NNC(=O)Nc1cccc(C(F)(F)F)c1 | -7.39% (active) | 22.1 | 52.6 | 22.5 | 62.1% | 24.4% | 5.17% (active) | 56.9 | 32.2 | 54% |  | 22.1% | 16.7% | 5.54% (active) | 38.9 | 11% | 13.2 |
| O=C(CSc1nnc(-c2ccc3nc(-c4ccc(Cl)cc4)[nH]c3c2)o1)Nc1ccc(C(=O)/C=C/c2ccc(Cl)cc2)cc1 | 4.95% (active) | 97.1 | 108 | 101 | 110% | 85.5% | 121% | 89 | 105 | 99.6% |  | 103% | 55.2% | 77.8% | 116 | 99.3% | 87.1 |
| CN1CCN(Cc2ccc(NC(=O)c3cncc(C#Cc4cnc5[nH]ncc5c4)c3)cc2C(F)(F)F)CC1 | 31.2% | 41.3 | 41.6 | 54.5 | 2.28% (active) | 7.92% (active) | 51.9% | 20.1 | 75.8 | 73.3% | 8.99% (active) | 11.5% |  | 12.4% | 45.7 | 6.81% (active) | 40.7 |
| NS(=O)(=O)c1cccc(Nc2nc(SCC(=O)c3ccc([N+](=O)[O-])cc3)nc3ccccc23)c1 | -9.57% (active) | 24.1 | 108 | 43 | 73.5% | 16.6% | 36.5% | 65.6 | 72.7 | -4.45% (active) | 51.3% | 69.2% | 11.7% |  | 54.3 |  |  |
| COc1ccc(C(=O)/C=C/c2ccc(OCc3ccc(Cl)cc3)c(OC)c2)cc1OC | -2.25% (active) | 58.4 | 100 | 68.6 | 82.9% | 73.5% | 78.5% | 82 | 55.2 | 62.1% | 79.4% | 43.1% |  | 20.8% | 84.3 | 54.9% | 50.6 |
| Cc1nc(-c2cc3ccccc3oc2=O)ccc1C(=O)/C=C/c1ccccn1 | -36.3% (active) | 69.3 | 60.7 | 85.2 | 116% | 7% (active) | 46.9% | 80.3 | 77.4 | 82.5% |  | 1.33% (active) | 8.39% (active) | -21% (active) | 66.6 |  | 52.1 |

Reference: PubChem BioAssay (NCI)
